Consider 14 compounds from PubChem BioAssay (NCI).

This is part of a sample that, as a whole, favours compounds with a hit. Of some 83,000 tested, about 20% had one in any assay.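 How to read the values: 0–100, growth inhibition (40 = 60% inhibited); 0, no net growth; -100 to 0, cell death (-40 = 40% of starting cells died; -100 = all dead).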 A number with no mark means an inactive call. Activity calls are given as the source filed them. Rule for the calls: active = growth percent below 10; inactive = the rest.

Among the test systems are NCI-H23 lung; NCI-H226 lung; NCI-H322M lung; HOP-62 NSCLC; HOP-92 NSCLC; NCI-H522 lung; A549/ATCC NSCLC; 786-0 renal; COLO 205 colon; NCI-H460 lung.
Assay in all cases: NCI-60 one-dose screen, 48 h (100 = growth as untreated, 0 = no growth, -100 = all killed)
Common to all, as to conditions: 10 µM unless noted

Take `O=C(c1ccccc1)c1c(/C=C/c2ccc(Cl)cc2)nc2ccccc2c1/C=C/c1cccs1`: the growth in the assay on NCI-H23 lung was 102%; in the assay with NCI-H226 lung, 92.4%; in the assay on NCI-H322M lung it was 89.4%; in the assay on HOP-62 NSCLC it was 106%; in the assay with HOP-92 NSCLC, 87.3%; in the assay with NCI-H522 lung, 88.6%. Moreover, the figures for the growth in the assay on A549/ATCC NSCLC, with 786-0 renal and in the assay with COLO 205 colon were 92.9%, 94.9% and 103%, respectively.
As for `Cc1nn(-c2ccccc2)c(Oc2ccc(Cl)cc2)c1/C=N\N=c1/sc2ccccc2n1C`, the growth in the assay with NCI-H23 lung was 88.9%; with NCI-H226 lung, 84.3%; with NCI-H322M lung, 83.8%; in the assay on HOP-62 NSCLC, 86.7%; in the assay on HOP-92 NSCLC, 71.9%; in the assay with NCI-H522 lung it was 68%. In addition, the growth was 86.1% in the assay on A549/ATCC NSCLC, 96.3% with 786-0 renal and 93% in the assay on COLO 205 colon.
For `CCOP(=O)(OCC)C1CP(=O)(c2ccccc2)CC(C)=C1Cl` (stereo unspecified), the growth in the assay on NCI-H23 lung was 91.7%; in the assay with NCI-H226 lung, 99.3%; in the assay on NCI-H322M lung, 97.7%; with HOP-62 NSCLC, 97.1%; in the assay on NCI-H460 lung, 113%; in the assay on NCI-H522 lung, 65.3%. Moreover, the growth in the assay with A549/ATCC NSCLC is 87.5%; in the assay on 786-0 renal it was 87.8%; with COLO 205 colon, 109%.
Consider `O=S(=O)(O)c1ccc(N/N=C/c2ccccc2Cl)cc1`, for which the growth is 108% with NCI-H23 lung; 111% in the assay on NCI-H226 lung; 108% with NCI-H322M lung; 123% in the assay on HOP-62 NSCLC; 116% in the assay on HOP-92 NSCLC; 96.9% in the assay with NCI-H522 lung. In addition, the growth with A549/ATCC NSCLC is 99.5%; in the assay on 786-0 renal, 95.6%; in the assay with COLO 205 colon, 112%.
With `CCOc1ccccc1-c1cc(-c2cccs2)c(C#N)c(=O)[nH]1`, the growth was 86.1% in the assay with NCI-H23 lung; 90.9% in the assay with NCI-H226 lung; 83.9% in the assay on NCI-H322M lung; 93.8% with NCI-H460 lung; 64.7% with HOP-92 NSCLC; 75.5% in the assay with NCI-H522 lung. The figures for the growth in the assay with A549/ATCC NSCLC, with 786-0 renal and with COLO 205 colon were 91.2%, 92.1% and 114%, respectively.
As for `C=CCn1c(C)nc2cc(Nc3nc(N4CCCC4)nc4ccccc34)ccc21`, the growth was 88.6% in the assay with NCI-H23 lung; 97.7% with NCI-H226 lung; 90.6% in the assay with HOP-62 NSCLC; 81.2% in the assay on NCI-H460 lung; 81.3% in the assay with HOP-92 NSCLC; 127% with NCI-H522 lung. The growth in the assay with A549/ATCC NSCLC was 74.6%; with 786-0 renal, 75.9%; with COLO 205 colon, 92.6%.
For the compound `COc1cccc(-c2nn(-c3ccccc3)cc2-c2ccnc(NCCNC(=O)c3ccccc3)c2)c1`, the growth in the assay with NCI-H23 lung is 61.4%; in the assay with NCI-H226 lung, 70.4%; in the assay with NCI-H322M lung, 109%; in the assay on NCI-H460 lung, 63.7%; with HOP-92 NSCLC, 52.8%; in the assay with NCI-H522 lung it was 56.7%. Moreover, the results for the growth in the assay with A549/ATCC NSCLC, in the assay with 786-0 renal and in the assay with COLO 205 colon were 41.8%, 54.4% and 62.6%, respectively.
Turning to `CCN1CCN(c2cc(C)nc(NCc3cc(Nc4ccnc5cc(Cl)ccc45)ccc3F)n2)CC1`, the growth with NCI-H23 lung was 56%; in the assay with NCI-H226 lung, 83.7%; in the assay with HOP-62 NSCLC, 52.3%; in the assay with NCI-H460 lung, 61.8%; in the assay with HOP-92 NSCLC, 62.9%; in the assay on NCI-H522 lung, 106%. Also, the figures for the growth with A549/ATCC NSCLC, in the assay with 786-0 renal and in the assay with COLO 205 colon were 74.6%, 85% and -86.2% (active), respectively.
In the case of `CC/C=C\C[C@H](O)C/C=C1/C(=O)C=C[C@@H]1C/C=C\CCCC(=O)OC`, the growth was -7.41% (active) with NCI-H23 lung; -34.5% (active) in the assay with NCI-H226 lung; 29.3% in the assay with NCI-H322M lung; -46.3% (active) with NCI-H460 lung; -20.5% (active) with HOP-92 NSCLC; -69.6% (active) in the assay on NCI-H522 lung. Also, the growth in the assay on A549/ATCC NSCLC is -21.4% (active); in the assay on 786-0 renal, -49.6% (active); in the assay on COLO 205 colon it was -52.1% (active).
For `CCOc1c(C#N)nnc2c(C#N)c(NC(=O)c3ccccc3)nn12`, the growth in the assay on NCI-H23 lung is 90.8%; in the assay on NCI-H226 lung, 92.6%; in the assay on NCI-H322M lung it was 95%; in the assay with NCI-H460 lung, 111%; with HOP-92 NSCLC, 89.3%; in the assay with NCI-H522 lung it was 95%. Also, the growth in the assay with A549/ATCC NSCLC was 95%; with 786-0 renal it was 98.4%; in the assay with COLO 205 colon, 107%.
For `COc1ccc(NC(=O)CSc2nc(C)c(C(C)=O)n2-c2ccc([N+](=O)[O-])cc2)cc1`, the growth in the assay with NCI-H23 lung is 88.2%; in the assay with NCI-H226 lung it was 89%; with NCI-H322M lung it was 92.7%; in the assay on NCI-H460 lung, 103%; in the assay on HOP-92 NSCLC, 112%; with NCI-H522 lung, 88.9%. For the same compound, the growth with A549/ATCC NSCLC was 90.6%; in the assay on 786-0 renal, 83.9%; with COLO 205 colon it was 102%.
Take `Fc1cnc(NC2CC2)nc1-c1cnc2ccc(N3CCOCC3)cn12`: the growth in the assay with NCI-H23 lung is -7.34% (active); in the assay with NCI-H226 lung, 0.213% (active); in the assay with NCI-H322M lung it was 4.31% (active); with NCI-H460 lung it was 4.3% (active); in the assay with HOP-92 NSCLC, 1.51% (active); in the assay with NCI-H522 lung it was -18.5% (active). Further, the growth in the assay on A549/ATCC NSCLC was 3.21% (active); in the assay with 786-0 renal, 11.2%; in the assay with COLO 205 colon it was -22.1% (active).
On to `NS(=O)(=O)c1ccc(-n2nc(C(=O)N/N=C\c3ccc(F)cc3)cc2-c2ccc(Cl)cc2)cc1`, for which the growth was 84.2% in the assay with NCI-H23 lung; 82.7% with NCI-H226 lung; 89.6% in the assay on NCI-H322M lung; 99.4% in the assay with NCI-H460 lung; 56% with HOP-92 NSCLC; 78.4% with NCI-H522 lung. Moreover, the results for the growth in the assay on A549/ATCC NSCLC, in the assay on 786-0 renal and in the assay on COLO 205 colon were 95.1%, 105% and 116%, respectively.
Take `CN(C)c1ccc(/C=C/C(=O)c2cccc(Nc3nc(Nc4ccccc4)nc(Nc4ccccc4)n3)c2)cc1`: the growth was 82.7% in the assay on NCI-H23 lung; 94% in the assay with NCI-H226 lung; 93.5% in the assay with NCI-H322M lung; 98.4% in the assay on NCI-H460 lung; 46.9% in the assay on HOP-92 NSCLC; 87.3% in the assay with NCI-H522 lung. The growth was 85.6% in the assay on A549/ATCC NSCLC, 88.2% in the assay on 786-0 renal and 81.5% in the assay on COLO 205 colon.
